A selection: hits, their analogues and other compounds. The true share with any hit is near 3.4%.
NPSR antag: neuropeptide S receptor (human) antagonism, cAMP; hit rate 1% among 220,000; Potency, µM (top dose mostly 38.3 µM), inactives show at the top dose activity change, negative = inhibition, most hits filed as inhibitors; Q6W5P4; CHO-NPSR cells, cAMP TR-FRET, antagonist mode; AID 1461; note: potency is the fitted concentration of half-maximal effect; % is set by controls: 0 for no effect and ±100 for the full control effect; nearly all actives have a fitted effect of over 50% in size
Target sequence (Q6W5P4 whole entry, looked up): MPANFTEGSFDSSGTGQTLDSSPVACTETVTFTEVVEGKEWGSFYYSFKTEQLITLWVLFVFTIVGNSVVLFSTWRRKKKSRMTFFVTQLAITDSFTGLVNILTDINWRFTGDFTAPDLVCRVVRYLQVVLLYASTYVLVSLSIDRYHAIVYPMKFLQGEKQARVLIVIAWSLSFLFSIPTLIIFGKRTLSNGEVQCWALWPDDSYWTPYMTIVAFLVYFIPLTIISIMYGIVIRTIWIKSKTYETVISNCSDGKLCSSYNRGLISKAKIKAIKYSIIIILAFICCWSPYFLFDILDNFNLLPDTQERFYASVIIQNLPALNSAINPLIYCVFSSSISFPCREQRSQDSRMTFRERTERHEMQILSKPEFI
HTT ATP protect: Huntington cell model cytoprotection by ATP luminescence; PC12 HTT-Q103 induced, cytoprotection, ATP luminescence, 40 h; Potency, µM (titrated, usually from 56.4 µM), without a hit: cytoprotection (ATP increase), actives largely listed as activators; hit rate 0.14% among 230,000; note: potency is the fitted concentration of half-maximal effect; % of control where 0% means no effect; nearly all actives have a fitted effect of over 45% in size
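Huntington model: PC12 line, ecdysone-inducible HTTQ103 exon1–GFP, tebufenozide 100 nM. Test articles in a dose series. Endpoint luminescence from cellular ATP.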
PNC inhibitor: blocks assembly of the perinucleolar compartment; AID 2417; hit rate 3.1% among 140,000; activity change (PNC), negative = inhibition, % at 10 µM; PC3M PTB-GFP, PNC prevalence imaging, 16 h; hits give low values;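 active = readout at or below -70, meaning at least 70% loss of cells showing the perinucleolar compartment, a nuclear body marking cancer cells; inconclusive = readout between -30 and a set limit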;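 note: plate controls were DMSO wells for no effect and camptothecin positive control wells for full effect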
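PC3M cells stably expressing PTB-GFP, 750–1000 cells/well, treated 16 h at 37 °C with compound (23 nl of library stock), in duplicate. After paraformaldehyde fixation and Hoechst stain, imaged at 20x; PNC prevalence scored by image analysis.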
IMPase cell inh: membrane-permeable compound that blocks inositol monophosphatase | P97697 | CHO-M1 cells, IP1 accumulation, HTRF TR-FRET ratio | AID 901 | inhibition (IP1 accumulation), % at 46.1 µM | 120,000 tested, under 10 active; active = well fitted curve in the direction sought with a large enough effect in the signal ratio, not every such curve was filed as active; inconclusive = small, poorly fitted or top-dose-only effect, or a change in a side signal; inactive = no such curve, though single readings can be large or run the other way; the % refers to the signal ratio;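 note: cells stimulated with carbachol in lithium chloride buffer; plate controls were DMSO basal wells for no effect and reference inhibitor wells for full effect; higher means more IMPase inhibition seen as more IP1 and lower FRET ratio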
Target sequence (P97697 whole entry, looked up): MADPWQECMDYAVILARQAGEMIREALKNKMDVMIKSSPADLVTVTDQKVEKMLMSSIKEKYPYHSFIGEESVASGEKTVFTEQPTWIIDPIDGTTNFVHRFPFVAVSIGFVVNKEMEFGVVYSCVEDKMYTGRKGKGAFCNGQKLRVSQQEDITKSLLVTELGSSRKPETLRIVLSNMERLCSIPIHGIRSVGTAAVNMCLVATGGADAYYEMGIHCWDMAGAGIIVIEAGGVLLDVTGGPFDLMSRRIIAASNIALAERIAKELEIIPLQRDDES
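In this qHTS, compounds (final up to 46 uM) act on CHO-M1 cells that are then activated through the M1 receptor with carbachol, in pH 7.4 buffer containing 50 mM LiCl, for 30 min. IP1 accumulation is quantified by the IP-One immunoassay.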
IMPase Li cell: IMPase inhibition in cells with lithium potentiation; AID 1457; CHO-M1 cells, IP1 TR-FRET (IP-One), carbachol + lithium; hit rate 0.35% among 210,000; Potency, µM (series often up to 59.4 µM), without a hit: at the highest dose activity, negative = IMPase inhibition, usual class: inhibitors;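 note: IP1 builds up when IMPase is blocked and the TR-FRET signal falls; potency is the fitted concentration of half-maximal effect; plate controls were basal vehicle for no effect and high inhibitor control for full effect; nearly all actives have a fitted effect of over 50% in size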
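IP1 accumulation measured by competitive TR-FRET in lysed CHO-M1 cells after 30 min compound exposure at 37C, with a small lithium addition to potentiate weak responses. Hill-equation AC50 from ratio and donor-channel data.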
HttQ103 aggreg: mutant huntingtin aggregation inhibition. PC12 HttQ103-GFP aggregates, Acumen cytometry, 40 h. Potency, µM (highest dose often 46.1 µM), for inactives: at the top dose activity change, negative = inhibition, actives largely listed as inhibitors. hit rate 1.1% among 220,000. AID 1688; note: potency is the fitted concentration of half-maximal effect; % is set by controls: 0 for no effect and ±100 for the full control effect; nearly all actives have a fitted effect of over 60% in size
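Steps: seed 1500 PC12 HTTQ103-GFP cells/well; add tebufenozide, 100 nM final; add compound titration; add ATPLite reagent; quantify GFP aggregates by laser scanning cytometry.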
Numbers without * were called inactive; ? = inconclusive; . = not tested or not shown; ! = a repeat was not active; [ ] = dose if it differs, or a comment. Unless noted, calls come from the whole dose curve; as a rule, active = well fitted curve in the direction sought with a large enough effect; inconclusive = small, poorly fitted or top-dose-only effect, or another doubt; inactive = no such curve, though single readings can be large; an effect the other way counts as inactive or inconclusive.

SMILES	NPSR antag	HTT ATP protect	PNC inhibitor	IMPase cell inh	IMPase Li cell	HttQ103 aggreg
CN(CCCC(=O)NC1CC(C)(C)NC(C)(C)C1)S(=O)(=O)c1ccc([N+](=O)[O-])cc1	14%	-13%	.	.	3%	7%
CCOC(=O)C(C(C)=O)=C1SC2CS(=O)(=O)CC2S1 (stereo not drawn)	-2%[46.1 µM]	-15%[0.074 µM]	-127*	-12	-7%[38.3 µM]	3%
COc1ccc(C(=O)N/N=C/c2c(CO)cnc(C)c2O)cc1	-19%	-77%	.	.	-6%	32µM*
Cc1nc(SCC(=O)OC(C)(C)C)c2c3c(sc2n1)CCCC3	.	.	.	5	.	.
COc1ccc(C(=O)CN2C(=O)c3ccccc3S2(=O)=O)cc1	-7%	-46%[10 µM]	.	.	.	1%[9.22 µM]
COc1cccc(/C=N/Nc2nccnc2Cl)c1O	-3%	-86%[10 µM]	.	.	13%	1.3µM*
CCOC(=O)C1OC1c1ccccc1 (stereo not drawn)	.	-7%	.	.	6%	.
Cc1ccc(C(=O)NNC(=O)CCCN2C(=O)/C(=C/c3ccccc3Cl)SC2=S)cc1	19%	.	?	2	-1%	35µM*
Nc1c(C(=O)Nc2ccccc2F)sc2nc(Cc3ccccc3)cc(C(F)(F)F)c12	?	-49%	18	?	10µM*	-28%
CCCCOC(=O)Cn1c(=O)c2c(nc3n2CCCCN3c2ccc(C)cc2)n(C)c1=O	?	13%[0.074 µM]	-127*	-11	3%[38.3 µM]	3%
CCNc1nc2ccccc2[nH]1	0%[46.1 µM]	-38%	-109*	4	17%[38.3 µM]	1%
CC(C)C(=O)Nc1nnc(CSCc2ccccc2F)s1	-15%[46.1 µM]	-3%	9	5	27%[38.3 µM]	-10%
CC1=C(C(=O)O)N2C(=O)C(NC(=O)C(N)C3=CCC=CC3)C2SC1 (stereo not drawn)	.	-22%	.	.	3%	.
Cc1cccc(N(C(=O)Cn2nnc(-c3ccccc3F)n2)C(C(=O)NC(C)(C)C)c2ccncc2)c1 (stereo not drawn)	-15%	28%[10 µM]	.	.	6%	-6%[9.22 µM]
Cc1ccc(C(C)C)cc1NC(=O)Nc1ccc([N+](=O)[O-])cc1	10µM*	9%[10 µM]	.	.	.	0%[9.22 µM]
COc1ccc(Cl)cc1NC(=O)C(C)N1CCN(C/C=C/c2ccccc2)CC1 (stereo not drawn)	10µM*	-18%	21	8	50%[38.3 µM]	-11%
Cc1ccc(NN2C(=O)C=C(c3ccc(Cl)cc3)C2=O)cc1	7.9µM*	-78%	74	12	51%[38.3 µM]	-97%
COc1ccc(NC(=S)NNC(=O)c2cccs2)cc1	1%	.	-84*	.	-4%	-14%
O=C(N/N=C/c1ccc([N+](=O)[O-])cc1)c1ccc2nc[nH]c2c1	-4%[46.1 µM]	4%	-88*	-2	-6%[38.3 µM]	-12%
COC(=O)C1(C(=O)OC)C[C@H]2CON=C2[C@H]1c1ccccc1	.	-24%	.	.	9%	.
Cc1ccc(-c2c(C)n([O-])c3c([n+]2=O)CCCCC3)cc1	9%	.	-114*	.	-6%	16%
CCOC(=O)N1CCC(N2C(=O)c3ccc(C(=O)NCc4ccc(F)cc4)cc3C2=O)CC1	-14%	-12%	14	-7	5%	11%
CC1=C(C(=O)OCc2ccccc2)C(c2ccccc2)NC(=O)N1CCCCCC(=O)O (stereo not drawn)	-8%	-15%	-80*	.	6%	13%
O=[N+]([O-])c1cc2oc3c(c2c(C=NCc2ccccc2)c1O)CCCC3	10µM*	11%[10 µM]	18	.	15%	26%
C/C(=N/Nc1cc(-c2ccccc2)nc(-c2ccccc2)n1)c1ccc(O)cc1	-45%	12%[10 µM]	110	.	7%	35µM*
SMILES	NPSR antag	HTT ATP protect	PNC inhibitor	IMPase cell inh	IMPase Li cell	HttQ103 aggreg
COC(=O)[C@@]1(Cc2ccc(OC)cc2)[C@H]2c3cc(C(=O)N(C)C)n(Cc4ccc(OC)c(OC)c4)c3C[C@H]2CN1C(=O)c1ccccc1	.	-4%	.	.	-4%	.
COC(=O)[C@H]1C[C@H]2CC[C@H](O)C[C@H]2N1Cc1c(F)cccc1Cl	.	6%	.	.	-2%	.
NC(=O)C[C@H](N)C(N)=O	.	3%[10 µM]	.	.	7%	.
CCCc1n[nH]c2c1/C(=N/O)CC(c1ccccc1)C2 (stereo not drawn)	-24%[46.1 µM]	-11%[10 µM]	?	0	8%	-21%
O=C(c1nnsc1S(=O)(=O)c1ccc(Cl)cc1)N1CCOCC1	-37%	-161%	.	.	9%	13µM*
CCOc1ccccc1N(CC(=O)N1CCCCCC1)S(C)(=O)=O	3%[46.1 µM]	12%[10 µM]	-23	2	18%[38.3 µM]	-8%
Cc1ccc(C)c(/C(O)=C2\C(=O)C(=O)N(Cc3cccnc3)C2c2cccnc2)c1 (stereo not drawn)	-7%[46.1 µM]	-8%	5	-24	7.1µM*	2%
COCCn1c(=O)c(-c2cccs2)nc2cnc(Nc3ccccc3)nc21	.	-8%	.	.	?	.
c1ccc(-c2nnc(OCc3cccnc3)c3ccccc23)cc1	-30%	-35%	.	.	5%	-16%
CCOC(=O)c1ccc(N=c2sc(C(=O)OC)cc(=O)n2CCCN2CCOCC2)cc1	13µM*!	-21%	1	9	17%[38.3 µM]	-24%
S=C(NC1CCCCC1)N1CCc2ccccc2C1	-15%	.	-9	.	2%	7.1µM*
COc1ccc(C(=O)CSc2nnc(Cn3cnc4ccccc43)o2)cc1	-6%[46.1 µM]	-12%[10 µM]	?	-6	26%[38.3 µM]	10µM*
CCOC(=O)c1c(-c2cccc([N+](=O)[O-])c2)csc1NC(=O)C1CC1	-28%[46.1 µM]	-14%	-12	12	11%[38.3 µM]	26%
CC(=O)NC1[C@H](O)C[C@@](O)(C(=O)O)O[C@H]1[C@H](O)[C@H](O)CO (stereo partly drawn)	.	?	.	.	.	2%
CCOC(=O)c1c(C)[nH]c(=S)c(C#N)c1-c1ccc(OC)cc1	-18%[46.1 µM]	-29%	23	?	5%[38.3 µM]	6%
N=c1n(CC(=O)c2ccc([N+](=O)[O-])cc2)c2ccccc2n1Cc1ccccc1Cl	-48%	.	-88*	.	1%	-18%
CCCn1c(/C=N/Nc2nc3ccccc3[nH]2)nc2ccccc21	?	-9%[10 µM]	31	.	19%	16µM*
COc1ccc(Oc2ncc3nc(-c4ccc(F)cc4)c(=O)n(Cc4cccs4)c3n2)cc1	.	14%	.	.	2%	.
Nc1nc(SCC(=O)N2CCCC2)[nH]c(=O)c1-c1ccccc1	-6%[46.1 µM]	-15%[0.074 µM]	-9	12	13%[38.3 µM]	7%
O=C(O)[C@@H]1[C@@H]2O[C@H]([C@@H](Br)[C@H]2Br)[C@H]1C(=O)O	.	-18%[10 µM]	.	.	8%	.
CCc1ccccc1N(C)C(=O)CCc1nc(-c2ccc(C)cc2)no1	?	-66%	12	5	28%[38.3 µM]	11µM*
O=C(Nc1nnc(C2CC2)o1)c1ccc(S(=O)(=O)N2CCCc3ccccc32)cc1	-8%[46.1 µM]	-17%	43	-2	6%[38.3 µM]	11µM*
Cc1c(Cl)cnc(NC(=O)COC(=O)c2cccc(S(=O)(=O)N3c4ccccc4CC3C)c2)c1Cl (stereo not drawn)	-10%	.	18	.	1%	0%
CCC/C=N/NC(=O)c1cc(-c2ccccc2)nc2ccccc12	-3%[46.1 µM]	5%[10 µM]	?	-5	-4%	-12%
Cc1cccc(C)c1Nc1nnc(SCc2nc3ccccc3c(=O)[nH]2)s1	-18%	.	-118*	.	0%	-24%

High-throughput results as filed in PubChem.
